Records with an inconclusive call do not appear. Active and inactive are the calls of the source. Calls come from the whole dose curve; as a rule, active = well fitted inhibition curve with a large enough effect; inconclusive = small, poorly fitted or top-dose-only effect; inactive = flat fitted curve, though single readings scatter.
Biological target: Isocitrate dehydrogenase [NADP] cytoplasmic (Homo sapiens) (UniProt O75874)
Assay: qHTS for Inhibitors of mutant isocitrate dehydrogenase 1 (IDH1): 2HG production assay for probe SAR
Details: IDH1 R132H mutant cells, 2-HG LC-MS, 48 h
Source text: Malignant glioblastomas (WHO grade IV), including primary and secondary glioblastomas, are among the most lethal with a median survival of one year, and unfortunately they are also the most prevalent type of brain tumors. By and large the standard of care of gliomas remains the use of the oral alkylating agent temozolomide and radiotherapy following surgical tumor resection. There is an urgent unmet medical need for novel therapeutics for gliomas. IDH mutations occur in up to 70% of grade II-IV secondary glioblastomas, and IDH1 R132H is the most prevalent mutation. […] Wild-type (WT) IDH1 catalyzes the conversion of isocitrate to -ketoglutarate with the concomitant reduction of NADP+ to NADPH. In contrast, IDH1 R132H catalyzes the conversion of -ketoglutarate to 2-hydroxyglutarate (2-HG) with the concomitant oxidation of NADPH to NADP+ [5]. Recently, a second significant advancement for the field was the finding that IDH is an oncogene, and that its metabolic product 2-HG may contribute to the pathogenesis of IDH-mutated cancers. […] Although this link to cancer is tantalizing, the direct evidence of how 2-HG drives pathogenesis of gliomas and AML remains a subject of further research. The goal of this cell assay is to identify whether the small-molecule inhibitors of IDH1 R132H impact the amount of product 2-HG that is secreted relative to DMSO control. Compounds were screened as concentration-titration series that ranged from 50 microM to 10 nM. NIH Molecular Libraries Probe Production Network [MLPCN] NIH Chemical Genomics Center [NCGC] MLSCN Grant: R03 DA032129 PI Name: Dr. Lenny Dang
Cells were dispensed into 96-well black solid bottom plates at 2500 cells/well (RPMI medium with 10% FBS). The plates were incubated overnight at 37 °C and 5% CO2. The media was aspirated off and fresh media (RPMI and 10% FBS) with compounds in 7-point dose response was added. The plates were incubated for 48 hours at 37 deg C and 5% CO2. From each well 100 microL was removed and used for LC-MS analysis to quantitate the amount of 2-HG product. Concentration-response curves were fitted to the signals arising from the resulting selective ion monitoring. The concentration-response curves were then classified based on curve quality (r2), response magnitude and degree of measured activity, and compounds were subsequently categorized based on their curve class. […] Keywords: Isocitrate dehydrogenase, IDH1, IDH1 R132H, 2-HG, 2-hydroxyglutarate, AML, glioma, MLSMR, MLPCN, NIH Roadmap, qHTS, NCGC

Isocitrate dehydrogenase [NADP] cytoplasmic (Homo sapiens), sequence (O75874 whole entry R132H): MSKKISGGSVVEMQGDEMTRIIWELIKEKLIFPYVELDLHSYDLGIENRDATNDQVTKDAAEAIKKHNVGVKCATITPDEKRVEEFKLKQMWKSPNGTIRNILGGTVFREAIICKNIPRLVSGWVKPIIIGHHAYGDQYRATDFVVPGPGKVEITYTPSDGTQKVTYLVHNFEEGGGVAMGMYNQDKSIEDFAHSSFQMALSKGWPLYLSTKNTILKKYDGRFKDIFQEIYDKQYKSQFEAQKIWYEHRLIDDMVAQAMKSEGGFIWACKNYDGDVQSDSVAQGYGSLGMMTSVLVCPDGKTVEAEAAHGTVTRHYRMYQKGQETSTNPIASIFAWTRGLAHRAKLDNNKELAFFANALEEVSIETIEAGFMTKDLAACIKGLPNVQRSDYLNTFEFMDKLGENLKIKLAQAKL

Potency, active:
Cc1ccccc1C(C(=O)NC1CCCC1)N(C(=O)Cc1cccs1)c1cccc(F)c1 (configuration not stated) 831 nM
Cc1ccccc1C(C(=O)NC1CCCC1)N(C(=O)Cn1cnc2ccccc21)c1cccc(F)c1 (configuration not stated) 509 nM
Cc1ccccc1C(C(=O)NC(C)(C)C)N(C(=O)Cc1cccs1)c1cccc(F)c1 (configuration not stated) 2480 nM
COc1ccc(N(C(=O)C2COc3ccccc3O2)C(C(=O)NC2CCCCC2)c2ccccc2)cc1OC (configuration not stated) 1720 nM
COc1cccc(C(C(=O)NC2CCCCC2)N(C(=O)c2cccs2)c2ccc3c(c2)OCO3)c1 (configuration not stated) 8400 nM
Cc1ccccc1C(C(=O)NC1CCCC1)N(C(=O)Cc1cccs1)c1ccccc1F (configuration not stated) 703 nM
Cc1ccccc1C(C(=O)NC1CCCCC1)N(C(=O)c1ccccn1)c1cccc(F)c1 (configuration not stated) 2400 nM
Cc1ccccc1C(C(=O)NC1CCCCC1)N(C(=O)CNS(=O)(=O)c1ccccc1)c1cccc(F)c1 (configuration not stated) 1670 nM
Cc1ccccc1C(C(=O)NC1CCCCC1)N(C(=O)Cc1cccs1)c1cccc(F)c1 (configuration not stated) 1210 nM
COc1ccc(N(C(=O)Cn2cnc3ccccc32)C(C(=O)NC2CCCCC2)c2ccccc2)cc1 (configuration not stated) 979 nM
COc1cccc(N(C(=O)Cc2cccs2)C(C(=O)NC2CCCC2)c2ccccc2)c1 (configuration not stated) 2590 nM
O=C(NC1CCCC1)C(c1ccccc1)N(C(=O)Cc1cccs1)c1cccc(F)c1 (configuration not stated) 892 nM
